Measured values from PubChem BioAssay (NCATS).
Several values for one entry are separate records, joined by “and”; a condition that tells them apart may be missing. Equal entries are not always repeated. Records with an inconclusive call do not appear. Values without a mark were called inactive. Activity calls are given as the source filed them. The call rests on the fitted dose curve; in most records, active means well fitted inhibition curve with a large enough effect; inconclusive means small, poorly fitted or top-dose-only effect; inactive means no such curve, though single readings can be large or run the other way.

molecular target: N-terminal Xaa-Pro-Lys N-methyltransferase 1 (Homo sapiens) (UniProt Q9BV86); assay: qHTS Assay for Inhibitors of N-terminal methyltransferase 1 (NTMT1): LOPAC validation of the NTMT1 SAHH-coupled ThioGlo3 Assay (AID 1347143); conditions: recombinant NTMT1, SAHH-coupled ThioGlo3 fluorescence; series mostly up to 114 µM; activity change, negative = inhibition: at the top concentration;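 further: SAH from peptide methylation measured as thiol fluorescence via SAHH coupling and ThioGlo3; nearly all actives have a fitted effect of over 70% in size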
Sequence (Q9BV86 whole entry, looked up): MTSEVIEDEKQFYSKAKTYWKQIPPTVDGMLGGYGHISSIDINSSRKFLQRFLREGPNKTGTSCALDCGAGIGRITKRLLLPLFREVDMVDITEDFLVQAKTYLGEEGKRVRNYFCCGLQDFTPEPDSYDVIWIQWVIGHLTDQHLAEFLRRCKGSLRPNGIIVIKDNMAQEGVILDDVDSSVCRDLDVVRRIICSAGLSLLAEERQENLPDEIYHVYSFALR
Source text: Assay Submitter (PI): Rong Huang Ph.D, Purdue University, West Lafayette, IN 47907 The N-terminal methytransferase 1 is the first methyltransferase that methylates protein alpha-N-amines and plays an important role in regulating cell mitosis, chromatin interactions and DNA repair. It is observed to be over-expressed in various cancer patient tissues like malignant melanoma and colorectal cancer tissues. Knockdown of NTMT1 in cancer cells causes cell mitotic defects and enhances sensitivity to DNA damaging chemotherapeutics. […] These critical cellular processes in which NTMT1 is implicated, coupled with emerging links to cellular dysfunction, strengthen the inference that NTMT1 is a compelling novel anticancer target. Progress have been made in understanding the molecular properties of NTMT1 and the biological consequences of protein alpha-N-terminal methylation, but there are no specific small molecule probes available for NTMT1 to fully characterize its MTase activity. To address this unmet need, a panel of assay is created and established to enable quantitative high-throughput screening (qHTS) for novel, potent, and selective small molecule NTMT1 inhibitors. Two orthogonal qHTS that use different reagents (ThioGlo vs. MTaseGlo) are developed for primary robotic screening against the NCATS chemical library of more than 400,000 small molecules. Identified inhibitors are reacquired, validated, and further characterized. […] A pilot screen against the LOPAC library of 1280 compounds is carried out to assess performance of the optimized qHTS in 1536-well plate format. Early Translation Branch (ETB) National Center for Advancing Translational Sciences (NCATS) National Institute of Health (NIH)
Materials: NTMT1 enzyme, substrate SPKRIA, control peptide RCC1-6 is provided by the Huang laboratory. ThioGlo3 Assay: In brief, 125nM NTMT1 enzyme was dispensed into a 1536-well assay plate with Aurora Discovery BioRAPTR Flying Reagent Dispenser (FRD, Beckton-Dickenson). Compounds (at various concentration) or 1uM RCC1-6 (SPKRIA) control were transferred to the assay plate using the Kalypsys 1536-pintool apparatus. After 1 min of room temperature incubation, 1uL of substrate (100uM SAM, 10uM SAHH, 15uM ThioGlo3) was added to the wells bringing the final assay volume to 4uL. Initial (background) fluorescence readout (EX: 340nm, EM: 450nm) was then detected using the PerkinElmer ViewLux microplate imager and a final fluorescence readout was taken after 30 min of room temperature incubation. The data was normalized to the background fluorescence.
On the % scale 0 is the no-effect control and ±100 the full control effect; potency means the concentration at half of the fitted maximal effect.

Row | SMILES | activity change, negative = inhibition | Potency
1 | C[C@]12CC[C@@H]3c4ccc(O)cc4CC[C@H]3[C@@H]1CCC2=O | -18.3% | –
2 | COCCOC(=O)C1=C(C)NC(C)=C(C(=O)OC/C=C/c2ccccc2)C1c1cccc([N+](=O)[O-])c1 (stereo not given) | -8.2% | –
3 | CCN(CC)CCNC(=O)c1cc(Cl)c(N)cc1OC | -24% | –
4 | CCCn1cnc2c1c(=O)n(CCCCC(C)=O)c(=O)n2C | -10.9% | –
5 | CSc1ccc2c(c1)N(CCC1CCCCN1C)c1ccccc1S2 (stereo not given) | – | 44.7 µM (active)
6 | C[C@](N)(Cc1ccc(O)cc1)C(=O)O | -13.7% | –
7 | CNCCCC1c2ccccc2C=Cc2ccccc21 | – | 56.2 µM (active)
8 | CC(CN1c2ccccc2Sc2ccccc21)N(C)C (stereo not given) | – | 50.1 µM (active)
9 | N=c1c[n+](N2CCOCC2)[n-]o1 | – | 44.7 µM (active) and 50.1 µM (active)
10 | OCc1cc(C(O)CNCCCCCCOCCCCc2ccccc2)ccc1O (stereo not given) | – | 56.2 µM (active)
11 | C=Cc1c(C)c2cc3[nH]c(cc4nc(cc5nc(cc1[nH]2)C(C)=C5CCC(=O)O)C(CCC(=O)O)=C4C)c(C)c3C=C | – | 39.8 µM (active)
12 | CC[C@H]1CN2CCc3cc(OC)c(OC)cc3[C@@H]2C[C@@H]1C[C@H]1NCCc2cc(OC)c(OC)cc21 | -18.1% | –
13 | CC1=C(CC(=O)O)c2cc(F)ccc2/C1=C\c1ccc(S(C)(=O)=O)cc1 | -25% | –
14 | CC(C)c1c(C(=O)Nc2ccccc2)c(-c2ccccc2)c(-c2ccc(F)cc2)n1CC[C@@H](O)C[C@@H](O)CC(=O)O | -8.23% | –
15 | CCN(CC)CCOC(=O)C1(C2CCCCC2)CCCCC1 | -21.6% | –
16 | O=C1NC(=O)[C@@]2(CCOc3ccc(F)cc32)N1 | -9.82% | –
17 | CC(C(O)c1ccc(O)cc1)N1CCC(Cc2ccccc2)CC1 (stereo not given) | -17.3% | –
18 | CCCCc1ncc(/C=C(\Cc2cccs2)C(=O)O)n1Cc1ccc(C(=O)O)cc1 | -29.3% | –
19 | CNCC(O)c1ccc(O)c(O)c1 (stereo not given) | -9.95% | –
20 | NC1[C@H]2CN(c3nc4c(cc3F)c(=O)c(C(=O)O)cn4-c3ccc(F)cc3F)C[C@@H]12 (stereo not given in full) | – | 50.1 µM (active)

Row | SMILES | activity change, negative = inhibition | Potency
21 | CC(=O)OCC(=O)[C@@]1(O)CC[C@H]2[C@@H]3CCC4=CC(=O)CC[C@]4(C)[C@H]3C(=O)C[C@@]21C | -13.3% | –
22 | CCN(CC)CCCC(C)Nc1c2ccc(Cl)cc2nc2ccc(OC)cc12 (stereo not given) | – | 39.8 µM (active)
23 | Nc1cc(=O)[nH]c(N)n1 | -20.9% | –
24 | Cc1cc(N)c2ccccc2[n+]1CCCCCCCCCC[n+]1c(C)cc(N)c2ccccc21 | – | 39.8 µM (active)
25 | COc1ccc(Cl)cc1C(=O)NCCc1ccc(S(=O)(=O)NC(=O)NC2CCCCC2)cc1 | -5.29% | –
26 | CN(C)CCOC(C)(c1ccccc1)c1ccccn1 (stereo not given) | -16.6% | –
27 | C[C@H](NC(CCc1ccccc1)C(=O)O)C(=O)N1CCC[C@H]1C(=O)O (stereo not given in full) | -17.5% | –
28 | CNCCC(Oc1ccc(C(F)(F)F)cc1)c1ccccc1 (stereo not given) | -21.2% | –
29 | CCN(CC)C(C)CN1c2ccccc2Sc2ccccc21 (stereo not given) | – | 25.1 µM (active)
30 | Cc1c(O)cccc1C(=O)N[C@@H](CSc1ccccc1)[C@H](O)CN1C[C@H]2CCCC[C@H]2C[C@H]1C(=O)NC(C)(C)C | -4.13% | –
31 | CCCCN(CCCC)CC(O)c1cc(Cl)cc2c1-c1ccc(Cl)cc1/C2=C/c1ccc(Cl)cc1 (stereo not given) | -11.7% | –
32 | NC(N)=NCCC[C@H](N)C(=O)O | -5.83% | –
33 | C[C@H]1O[C@@H](n2cc(F)c(=O)[nH]c2=O)[C@H](O)[C@@H]1O | -9.72% | –
34 | CC(CN(C)C)CN1c2ccccc2CCc2ccccc21 (stereo not given) | -25.1% | –
35 | CC(C)(C)c1onc(OCP(=O)(O)O)c1CC(N)C(=O)O (stereo not given) | – | inactive
36 | CN(C)CCC=C1c2ccccc2CCc2ccccc21 | -20.9% | –
37 | CC[N+](CC)(CC)CCOc1ccc(/C=C/c2ccccc2)cc1 | – | 39.8 µM (active)
38 | CN(C)CC[C@@H](c1ccc(Cl)cc1)c1ccccn1 | -13.8% | –
39 | CC(C)C(=O)c1c(C(C)C)nn2ccccc12 | -21.8% | –
40 | CC(C)(C(=O)O)c1ccc(C(O)CCCN2CCC(C(O)(c3ccccc3)c3ccccc3)CC2)cc1 (stereo not given) | -11.8% | –
